# Assay results as given in PubChem BioAssay AID1259376 (The Scripps Research Institute Molecular Screening Center, 2018).
# Screen size: about 4,700 compounds; about 360 (7.7%) were called active. Shown is part of a subset that was picked to be rich in actives. A number with no mark means an inactive call.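 The calls were made as follows: active = inhibition above a cutoff derived from the DMSO control wells (cut at about 30% in these data); inactive = the rest.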
# Test: bead signal artefacts at single dose – biochemical, AlphaScreen, triplicate, counter-screen for MITF inhibitor project (AID 1259376)
# Details: LysRS AlphaScreen counterscreen, signal interference, at 2.6 µM, stronger effect = higher value
row,SMILES,inhibition
1,COc1cccc(CN2CCN(Cc3ccccc3F)CC2)c1,16.6%
2,COc1ccc(CN2CCN(C(C)C)CC2)cc1,10.5%
3,CCN1CCc2nc3ccccc3c(C(=O)O)c2C1,4.31%
4,COc1ccccc1CN1CCN(C(=O)Cc2ccccc2)CC1,7.15%
5,COc1cc(NC(=O)CCc2nc(C3=CCN(C)CC3)no2)cc(OC)c1OC,34.2% (active)
